In PubChem BioAssay (NCI) one finds growth data, which are given here for 28 compounds.

Common to all, as to assay: NCI-60 one-dose screen, 48 h (100 = growth as untreated, 0 = no growth, -100 = all killed)
Common to all, as to conditions: 10 µM unless noted

The subject of assay [1] is T-47D breast.
Assay [2] relates to BT-549 breast.
For assay [3], the system named is MDA-MB-435 melanoma.
For assay [4], the system named is SW-620 colon.
Assay [5] relates to MCF7 breast.
Assay [6] has as its system HCT-116 colon.
For assay [7], the system named is HCC-2998 colon.
In assay [8] the test system is KM12 colon.

This is part of a sample that, as a whole, favours compounds with a hit. Of some 83,000 tested, about 20% had one in any assay.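 Activity criterion: percent growth below 10, measured after cells in 96-well plates were exposed to a single compound concentration for 48 hours.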 Values without a mark were called inactive. Activity calls are given as the source filed them.

`CN(C)c1ncc(C#Cc2c(F)cccc2F)c2ccccc12`: the growth was 36% in assay [1]; 95.7% in assay [2]; 105% in assay [3]; 97.7% in assay [4]; 28.5% in assay [5]; 80.1% in assay [6]. The growth in assay [7] was 97.6%; in assay [8], 98%.
As for `COc1ccccc1N1CCN(CC(O)COc2c(Br)c(Br)c(Br)c3c2OC(C)(C)C3)CC1` (centres undefined), the growth in assay [1] is 39.8%; in assay [2] it was 98.6%; in assay [3], 37.2%; in assay [4], 33.3%; in assay [5], 26.8%; in assay [6], 27.4%. Further, the growth in assay [7] was 39.9%; in assay [8], 35.7%.
As for `COc1ccc(Cn2cc(COc3ccc4c5ccnc(C)c5n(CCCc5ccccc5)c4c3)nn2)cc1`, the growth in assay [1] was 61.8%; in assay [2], 67.5%; in assay [3], 63.2%; in assay [4], 65.5%; in assay [5], 47.7%; in assay [6] it was 51.5%. The growth in assay [7] is 83%; in assay [8], 59.7%.
`C=C1C(=O)O[C@H]2[C@H]1CC/C(COC(=O)c1ccccc1)=C\CC[C@@]1(C)O[C@@H]21`: the growth in assay [1] was -18.7% (active); in assay [2] it was -13.7% (active); in assay [3], -3.73% (active); in assay [4] it was -55.4% (active); in assay [5] it was -30.7% (active); in assay [6], -86.6% (active). The growth was 83.9% in assay [7] and 65.6% in assay [8].
Regarding `C=CCn1c(SCC(=O)Nc2ccc(C(=O)/C=C/c3cc(OC)c(OC)c(OC)c3)cc2)nnc1-c1ccc(OC)cc1`, the growth in assay [1] is -2.4% (active); in assay [2], -23.8% (active); in assay [3], -38.1% (active); in assay [4], -6.73% (active); in assay [5], 0.763% (active); in assay [6] it was -29.4% (active). In addition, the growth in assay [7] is -65.8% (active); in assay [8] it was -33.7% (active).
As to `COc1cc(Br)c(-c2nc(-c3ccccc3)c(-c3ccccc3)n2Cc2ccccc2)cc1OC`, the growth in assay [1] was 35.8%; in assay [2] it was 75.9%; in assay [3], 59.8%; in assay [4], 73.4%; in assay [5], 38.3%; in assay [6] it was 30.3%. Also, the growth in assay [7] is 67.9%; in assay [8], 49.6%.
`CN(C)CC/C=C1\c2ccccc2Sc2ccc(Cl)cc21`: the growth in assay [1] is 70.7%; in assay [2] it was 86.5%; in assay [3], 36.2%; in assay [4] it was 81.5%; in assay [5], 62.3%; in assay [6] it was 36.5%. In addition, the growth is 27.4% in assay [7] and 69.3% in assay [8].
As to `CN(C)CCS(=O)(=O)Nc1cc(-c2ccc3ncnc(Nc4ccc(F)c(Cl)c4)c3c2)cnc1Cl`, the growth in assay [1] is -27% (active); in assay [2], -17.9% (active); in assay [3], -47.6% (active); in assay [4], -22.7% (active); in assay [5], 8.88% (active); in assay [6] it was -21.5% (active). Further, the values for the growth in assay [7] and in assay [8] were -83.7% (active) and -56.3% (active), respectively.
Consider `CN(C)C(=O)Nc1nc2cc(Cl)c(Cl)cc2[nH]1`, for which the growth in assay [1] is 52.5%; in assay [2], 39.5%; in assay [3] it was -24.5% (active); in assay [4], 29.8%; in assay [5] it was 15.4%; in assay [6] it was 1.15% (active). Besides, the growth in assay [7] is 14.2%; in assay [8] it was 1.99% (active).
As to `CC(=O)Oc1ccc(C(OC(C)=O)OC(C)=O)cc1`, the growth is 72.1% in assay [1]; 94.2% in assay [2]; 104% in assay [3]; 112% in assay [4]; 98.5% in assay [5]; 92.8% in assay [6]. The growth in assay [7] is 97.2%; in assay [8] it was 98.6%.
With `COc1ccc(-c2nn(-c3ccc(NC(=O)c4cc(C(F)(F)F)cc(C(F)(F)F)c4)cc3)cc2-c2ccncc2)cc1Cl`, the growth is 52.9% in assay [1]; 71% in assay [2]; 67.4% in assay [3]; 72.1% in assay [4]; 66.9% in assay [5]; 42.7% in assay [6]. For the same compound, the growth in assay [7] is 77.5%; in assay [8], 53.2%.
As for `COc1ccc2c(c1)OC(N(C(C)=O)C(C)=O)=C(C#N)C2c1ccc(F)cc1` (centres undefined), the growth is 42% in assay [1]; 38.1% in assay [2]; -29.2% (active) in assay [3]; 20.9% in assay [4]; 17.8% in assay [5]; 25.5% in assay [6]. The growth was 59.2% in assay [7] and 25.6% in assay [8].
Regarding `CC(C)(C)OC(=O)N1CC(Cn2cc(C(F)(F)F)c3c(Cl)ncnc32)C1`, the growth in assay [1] was 42.6%; in assay [2], -91.1% (active); in assay [3] it was -83.4% (active); in assay [4], -37.6% (active); in assay [5], -32.7% (active); in assay [6], -84.5% (active). In addition, the figures for the growth in assay [7] and in assay [8] were -89.2% (active) and -50.4% (active), respectively.
In the case of `C=C1C(=O)O[C@H]2[C@H]1CC/C(CNC(=O)/C1=C/CC[C@@]3(C)O[C@H]3[C@H]3OC(=O)C(=C)[C@@H]3CC1)=C\CC[C@@]1(C)O[C@@H]21`, the growth in assay [1] was 69.8%; in assay [2], 101%; in assay [3], 96.4%; in assay [4] it was 77.4%; in assay [5], 75%; in assay [6], 82.5%. For the same compound, the growth in assay [7] is 105%; in assay [8] it was 102%.
As for `CCOC(=O)c1[nH]c(-c2ccc(Cl)cc2)cc1-c1cccnc1`, the growth in assay [1] was 5.56% (active); in assay [2] it was 29.4%; in assay [3], -38% (active); in assay [4], 25.4%; in assay [5], 22.2%; in assay [6], 9.8% (active). Also, the growth in assay [7] was 29.9%; in assay [8], 19.8%.
As for `C/C(=N/NC(=O)Cn1c2ccccc2c2ccncc21)c1cccs1`, the growth in assay [1] was 96.4%; in assay [2], 104%; in assay [3], 110%; in assay [4] it was 103%; in assay [5] it was 102%; in assay [6], 100%. Moreover, the growth in assay [7] is 96.9%; in assay [8], 101%.
Turning to `CC1(C)Cc2c(Br)c(Br)c(Br)c(OCC(O)CN3CCN(c4ccccn4)CC3)c2O1` (centres undefined), the growth is 88.5% in assay [1]; 101% in assay [2]; 66.8% in assay [3]; 85.5% in assay [4]; 67.6% in assay [5]; 55.5% in assay [6]. Further, the growth in assay [7] was 92.7%; in assay [8], 80.7%.
For `Cc1cc(-c2ccccc2)nc2ccccc12`, the growth was 99.4% in assay [1]; 108% in assay [2]; 109% in assay [3]; 102% in assay [4]; 65.1% in assay [5]; 99.7% in assay [6]. The growth in assay [7] and in assay [8] was 106% throughout.
Regarding `COc1cc(/C=C/C(=O)c2c(C)[n+]([O-])c3ccccc3[n+]2[O-])ccc1O`, the growth in assay [1] was 111%; in assay [2], 89.5%; in assay [3] it was 78.6%; in assay [4], 92.9%; in assay [5], 93%; in assay [6] it was 91.2%. In addition, the growth in assay [7] is 116%; in assay [8], 108%.
Regarding `CCCCCCCCCCCCCCCC(=O)NS(=O)(=O)OC[C@H]1O[C@@H](n2cnc3c(N)ncnc32)[C@H](O)[C@@H]1O`, the growth in assay [1] was -16.9% (active); in assay [2] it was -65.2% (active); in assay [3], -74.5% (active); in assay [4] it was -39.2% (active); in assay [5], 5.8% (active); in assay [6], -25.8% (active). The growth in assay [7] was -85.9% (active); in assay [8], -39.2% (active).
Regarding `O=c1nc(N2CCOCC2)oc2c(-c3cccc4ccccc34)cccc12`, the growth in assay [1] was 79.7%; in assay [2] it was 85.3%; in assay [3], 101%; in assay [4] it was 97.9%; in assay [5] it was 89.8%; in assay [6] it was 96.7%. Further, the growth in assay [7] was 109%; in assay [8] it was 87.3%.
Regarding `C=C1C(=O)O[C@H]2[C@H]1CC/C(COC(=O)OC/C1=C/CC[C@@]3(C)O[C@H]3[C@H]3OC(=O)[C@@H](CN(C)C)[C@@H]3CC1)=C\CC[C@@]1(C)O[C@@H]21`, the growth in assay [1] is -15.2% (active); in assay [2] it was -1.01% (active); in assay [3], 2.87% (active); in assay [4] it was -56.5% (active); in assay [5], -29.7% (active); in assay [6], -72.7% (active). Further, the growth in assay [7] is 79.8%; in assay [8], 37.9%.
On to `O=C(Nc1ccc(-n2cc(-c3ccncc3)c(-c3ccc(O)c(Cl)c3)n2)cc1)Nc1cccc(Cl)c1Cl`, for which the growth in assay [1] was 42.1%; in assay [2], 59%; in assay [3], 51.3%; in assay [4], 73.7%; in assay [5] it was 42.2%; in assay [6] it was 36.8%. In addition, the growth in assay [7] is 70%; in assay [8], 39.1%.
In the case of `CCn1c(C)nc([N+](=O)[O-])c1Sc1nc(N)nc2nc[nH]c12`, the growth in assay [1] was 44.8%; in assay [2], 47.9%; in assay [3], 25.3%; in assay [4], 39.4%; in assay [5], 14.5%; in assay [6], 16%. The values for the growth in assay [7] and in assay [8] were 30.6% and 21.2%, respectively.
Consider `O=C(Nc1ccc(-n2ccc3c(NC(=O)c4ccccc4)nccc32)cc1)c1cccc(C(F)(F)F)c1`, for which the growth in assay [1] was 58.3%; in assay [2], 29%; in assay [3], 11%; in assay [4], 19.2%; in assay [5], 24.3%; in assay [6], 12.8%. In addition, the growth was 44.2% in assay [7] and 20.4% in assay [8].
Turning to `COc1ccc(-c2nn(-c3ccc(NC(=O)Nc4ccc(Cl)c(Cl)c4)cc3)cc2-c2ccncc2)cc1Cl`, the growth in assay [1] was 22.4%; in assay [2] it was 14.2%; in assay [3] it was 6.69% (active); in assay [4] it was 17.6%; in assay [5] it was 13.3%; in assay [6], 0.339% (active). Besides, the growth in assay [7] is 10.4%; in assay [8], 2.25% (active).
As to `O=c1c2ccccc2sc2c(N3CCCC3)nc3ccccc3c12`, the growth in assay [1] was 81.2%; in assay [2], 111%; in assay [3], 112%; in assay [4] it was 95%; in assay [5], 65.8%; in assay [6], 78%. For the same compound, the growth in assay [7] is 107%; in assay [8], 85.5%.
In the case of `CCCCOc1c(N)cccc1C(=O)OCCN(CC)CC`, the growth in assay [1] is 93.3%; in assay [2], 93.6%; in assay [3] it was 111%; in assay [4], 102%; in assay [5] it was 103%; in assay [6], 79.2%. Besides, the growth in assay [7] was 90.2%; in assay [8], 102%.
